Data reported in PubChem BioAssay (NCATS).
Values joined by “and” are separate entries in the source; they are usually repeats but may differ in a detail not shown here. Identical values can stand only once. Results filed as inconclusive are left out. Active and inactive are the calls of the source. Calls come from the whole dose curve.

Test: qHTS Assay for Lipid Storage Modulators (AID 1519); for activity change, negative = inhibition: % is set by controls: 0 for no effect and ±100 for the full control effect
Conditions: Drosophila S3 cells, BODIPY lipid droplet/cell ratio, laser cytometry, cells loaded with oleic acid
Summary of the method: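 Cells seeded at 5,000 per well were treated with compounds over a concentration series and loaded with oleic acid (400 uM, as added). Lipid droplet fluorescence (488 nm excitation, 500-530 nm channel) was read by laser-scanning cytometry and normalized to 20 uM Triacsin C.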

[1] = measured here: cell count channel max response
[2] = measured here: lipid channel max response

| SMILES | activity change, negative = inhibition (at 57.5 µM (top of the series)) | max response [1] | max response [2] | activity change, negative = inhibition (at 25.7 µM (top of the series)) |
| --- | --- | --- | --- | --- |
| Cc1[nH]c(C)c(Cl)c(=O)c1Cl | 7.41% (inactive) | 4.05% | 14% |  |
| O=C(CCBr)N1CCN(C(=O)CCBr)CC1 | 9.22% (inactive) | 16.2% | 29.1% |  |
| C/C=C/C(=O)N(CC)c1ccccc1C | 9.1% (inactive) | 2.55% | 11.8% |  |
| CC(=O)N[C@@H](CC(C)C)C(=O)O |  | -13.9% | -14.5% | -0.448% (inactive) |
| NS(=O)(=O)c1cc(C2(O)NC(=O)c3ccccc32)ccc1Cl (stereo not drawn) | 3.99% (inactive) | 20% | 27% |  |
| CN[C@@H]1[C@H](O)[C@H](NC)[C@H]2O[C@@]3(O)C(=O)C[C@@H](C)O[C@H]3O[C@@H]2[C@H]1O | -5.49% (inactive) | 7.5% | 3.08% |  |
| Cc1cc(NC(=O)C2=C(O)c3ccccc3S(=O)(=O)N2C)no1 |  | -4.56% | -5.22% | -0.235% (inactive) |
| CN1CCCN=C1COC(=O)C(O)(c1ccccc1)C1CCCCC1 (stereo not drawn) | 5.7% (inactive) | 7.14% | 15.3% |  |
| CCN(CC)CCc1nc(-c2ccccc2)no1 |  | -16% | -19.5% | -4.73% (inactive) |
| COc1ccc(NS(=O)(=O)c2ccc(N)cc2)nn1 |  | 3.32% | 3.23% | 0.554% (inactive) |
| C=CCSCC1Nc2cc(Cl)c(S(N)(=O)=O)cc2S(=O)(=O)N1 (stereo not drawn) | 8.24% (inactive) | 6.41% | 6.24% |  |
| CCc1cccc(CC)c1NC(=O)CN(CC(=O)O)CC(=O)O |  | -4.83% | -3.06% | 1.96% (inactive) |
| C1CCN2C[C@@H]3C[C@@H](CN4CCCC[C@@H]34)[C@H]2C1 | 2.67% (inactive) | 14.6% | 18.3% |  |
| CCOC(=O)[C@H](CCc1ccccc1)N[C@@H](C)C(=O)N1CCC[C@H]1C(=O)O |  | -1.26% | 0.539% | 0.997% (inactive) |
| C[C@@H]1CCC[C@H](C)N1 |  | -4.31% | -8.89% | -3.01% (inactive) |
| Cc1onc(-c2ccccc2)c1-c1ccc(S(N)(=O)=O)cc1 | 13.7% (inactive) | 11.6% | 23.9% |  |
| Cc1cccc(C(=O)O)c1O | 6.75% (inactive) | 1.99% | 8.34% |  |
| CC1CCc2cc(F)cc3c(=O)c(C(=O)O)cn1c23 (stereo not drawn) | 6.51% (inactive) | 18.4% | 28.6% |  |
| NC(=O)c1ccc([N+](=O)[O-])cc1Cl | -1.34% (inactive) | -11.1% | -9.4% |  |
| C[C@@H](N)C(=O)O | -5.25% (inactive) | -10.1% | -15.3% |  |
| CCCCCC(C)N (stereo not drawn) | -8.69% (inactive) | -12.5% | -21.2% |  |

| SMILES | activity change, negative = inhibition (at 57.5 µM (top of the series)) | max response [1] | max response [2] | activity change, negative = inhibition (at 25.7 µM (top of the series)) |
| --- | --- | --- | --- | --- |
| CC(=O)SC[C@@H](Cc1ccccc1)C(=O)NCC(=O)OCc1ccccc1 |  | -8.69% | -18.1% | -7.97% (inactive) |
| CC[N+](C)(CC)CCOC(=O)C1c2ccccc2Oc2ccccc21 |  | -9.32% | -11.4% | -1.37% (inactive) |
| CC[N+](CC)(CC(=O)Nc1c(C)cccc1C)Cc1ccccc1 |  | -6.23% | -4.81% | -1.02% (inactive) |
| Cc1ccsc1/C=C/C1=NCCCN1C | 7.06% (inactive) | 12.1% | 23.6% |  |
| CC(=O)Oc1cccc(O)c1 | 7.58% (inactive) | 7.77% | 18.4% |  |
| O=c1[nH]cnc2nc[nH]c12 | 6.77% (inactive) | 11.9% | 19.1% |  |
| O=C(Cn1ccnc1[N+](=O)[O-])NCCO | 2.99% (inactive) | -9.52% and 14.9% | -8.62% and 19.4% | -0.0007% (inactive) |
| O=C(O)c1cc(=O)c2ccccc2o1 | 0.609% (inactive) | 15.2% | 23.7% |  |
| Cc1c(NC(C)C)c(=O)n(-c2ccccc2)n1C | 9.46% (inactive) | 12.2% and 13.2% | 14.1% and 25.6% | 1.53% (inactive) |
| CCCCC1(COC(=O)CCC(=O)O)C(=O)N(c2ccccc2)N(c2ccccc2)C1=O | 5.77% (inactive) | -9.42% and 23.5% | -12.6% and 36.6% | -3.4% (inactive) |
| O=C(O)c1ccccc1C(=O)Nc1ccc(S(=O)(=O)Nc2nccs2)cc1 | 12.9% (inactive) | -5.87% and 21% | -9.76% and 42% | -0.565% (inactive) |
| Cn1c(=O)c2c(ncn2CCO)n(C)c1=O | 6.15% (inactive) | 7.29% and 18.9% | 6.36% and 16.1% | -0.0249% (inactive) |
| CN/C(=C\[N+](=O)[O-])NCCSCc1csc(CN(C)C)n1 |  | -17.1% | -17.9% | -0.861% (inactive) |
| NCc1ccc(S(N)(=O)=O)cc1 | 9.84% (inactive) | -7.52% and 18.9% | -8.55% and 31.3% | -2.86% (inactive) |
| C[N+](C)(C)CC[N+]1(C)Cc2c(Cl)c(Cl)c(Cl)c(Cl)c2C1 | 0.877% (inactive) | -22.8% | -20.9% |  |
| CCS(=O)(=O)CCn1c([N+](=O)[O-])cnc1C | 8.24% (inactive) | -6.2% and 14.4% | -8.29% and 29% | -0.644% (inactive) |
| CC(N)CCCC(C)(C)O (stereo not drawn) | 4.55% (inactive) | 25.6% | 35.7% |  |
| CC(=O)NCc1c(I)c(NC(C)=O)c(I)c(C(=O)O)c1I | 14.5% (inactive) | 17.6% | 37% |  |
| CC(C)(C)C(=O)OCOC(=O)[C@@H]1N2C(=O)[C@@H](NC(=O)[C@H](N)c3ccccc3)[C@H]2SC1(C)C |  | -13% | -12.6% | 2.04% (inactive) |
| CC(C)=CCC/C(C)=C/CO | 10.2% (inactive) | 14.3% | 29.9% |  |
| CCCNC(C)(C)COC(=O)c1ccccc1 |  | -4.93% | -6.33% | -1.27% (inactive) |
